Consider 13 compounds from PubChem BioAssay AID2284344 (EPA ToxCast).

SMILES strings stand for the structures. Inconclusive results are not listed. Activity calls are given as the source filed them. The calls were made as follows: active = hit-call score of the fitted dose curve at least 0.9, where 1 is the maximum; inconclusive = response in the unintended direction; inactive = score below 0.9.

This test relates to frog Peroxisome Proliferator-activated Receptor-alpha (PPARa), gene 398843. In words: ATG_frPPARa_EcoTox2: Attagene TRANS-FACTORIAL EcoTox-2 HepG2 Assay for frog Peroxisome Proliferator-activated Receptor-alpha (PPARa). The procedure: ATG_EcoTox2 is a cell-based, multiplexed assay created by modifying the existing Attagene TRANS-FACTORIAL system to include a panel of nuclear receptors from some or all the following species: human (Homo sapiens), african clawed frog (Xenopus laevis), rainbow trout (Oncorhynchus mykiss), japanese medaka (Oryzias latipes), and zebrafish (Danio rerio). The ECOTOX2-FACTORIAL format uses HepG2, a human liver cell line, with measurements taken at 24 hours after chemical dosing in a 24-well plate. ATG_frPPARa_EcoTox2 is one of 29 assay components calculated in the ATG_EcoTox2 assay. It is designed to make measurements of mRNA induction, a form of inducible reporter, as detected with fluorescence intensity signals by Reverse transcription polymerase chain reaction (RT-PCR) and Capillary electrophoresis technology.The assay endpoint ATG_frPPARa_EcoTox2 was analyzed in the positive analysis fitting direction relative to DMSO as the negative control and baseline of activity. Using a type of inducible reporter, measures of mRNA for gain-of-signal activity can be used to understand the reporter gene at the transcription factor-level as they relate to the gene PPARa. Furthermore, this assay endpoint can be referred to as a primary readout, because this assay has produced multiple assay endpoints where this one serves a reporter gene function. To generalize the intended target to other relatable targets, this assay endpoint is annotated to the nuclear receptor intended target family, where the subfamily is non-steroidal.
Human liver HepG2 cells are transiently transfected with multiple reporter transcription units (MRTUs) in 6-well plates using FuGene 6 reagent (Roche; 3 ml FuGene/1 mg DNA). The MRTU constructs are regulated by a cis-regulating element (promoter). Each RTU expresses a GAL4-UAS that regulates the transcription of a nearby target reporter gene sequence. A major difference between the CIS and TRANS system is that in CIS activities of endogenous TFs are measured, whereas the TRANS assay evaluates changes in activities of exogenous, chimeric NR-Gal4 proteins. […] At the end of 24 hour incubation, total RNA was isolated using TriZol reagent (Invitrogen). The isolated RNA is then reverse-transcribed using oligo(dT) primer and Mo-MLV reverse transcriptase (Invitrogen) with DNAse I (Ambion) treatment for 30 min. The one-tenth of the produced cDNA was amplified by PCR using Taq DNA polymerase (Invitrogen) and two reporter sequence-specific primers. The PCR products were fluorescently labeled by primer extension with 6-arboxyfluorescein (6-FAM) 5'-labeled reporter sequence-specific primer (2 min at 95 C, 20 s at 68 C and 10 min at 72 C) and these products were digested with 5U of HpaI (New England Biolabs) for 2h at 37 C. The fragments were purified using Qiaquick PCR columns (Qiagen), analyzed on an ABI 3130xL genetic analyzer (Applied Biosystems) with peak positions identified by using a set of X-rhodamine (ROX)-labeled MapMarker1000 molecular weight standards (BioVentures). The raw capillary electrophoresis data was processed using Attagraph software (Attagene).
For `CC(c1cc2ccccc2s1)N(O)C(N)=O` (stereo not drawn), the compound was classed as inactive.

As for `CC(C)(Oc1ccc(C2CC2(Cl)Cl)cc1)C(=O)O` (stereo not drawn), the AC50 was 113 µM (active).

As to `C=C(c1ccc(C(=O)O)cc1)c1cc2c(cc1C)C(C)(C)CCC2(C)C`, the outcome was inactive.

As to `CC(C)(Oc1ccc(CCNC(=O)c2ccc(Cl)cc2)cc1)C(=O)O`, the AC50 is 23.6 µM (active).

Turning to `CN(CCOc1ccc(CC2SC(=O)NC2=O)cc1)c1ccccn1` (stereo not drawn), the AC50 was 8.4 µM (active).

`CC(C)(Oc1ccc(Cl)cc1)C(=O)O`: the outcome was inactive.

On to `C[C@@H]1C[C@H]2[C@@H]3CCC4=CC(=O)C=C[C@]4(C)[C@@]3(F)[C@@H](O)C[C@]2(C)[C@@]1(O)C(=O)COP(=O)(O)O`, for which the call was inactive.

With `Cc1cccc(Nc2cc(Cl)nc(SCC(=O)O)n2)c1C`, the AC50 was 11.9 µM (active).

Turning to `Cc1ccc(C)c(OCCCC(C)(C)C(=O)O)c1`, the AC50 is 50 µM (active).

Consider `C[C@]12C=CC(=O)C=C1CC[C@@H]1[C@@H]2C(=O)C[C@@]2(C)[C@H]1CC[C@]2(O)C(=O)CO`, for which the compound was called inactive.

Consider `CC(C)OC(=O)C(C)(C)Oc1ccc(C(=O)c2ccc(Cl)cc2)cc1`, for which the outcome was inactive.

Consider `Cc1nc(-c2ccc(C(F)(F)F)cc2)sc1C(=O)NCc1ccc(OC(C)(C)C(=O)O)cc1`, for which the AC50 was 0.0823 µM (active).

As to `Cc1c(C)c2c(c(C)c1O)CCC(C)(COc1ccc(CC3SC(=O)NC3=O)cc1)O2` (stereo not drawn), the compound was called inactive.
